Measurements from PubChem BioAssay (NCI).
This is part of a sample that, as a whole, favours compounds with a hit. Of some 83,000 tested, about 20% had one in any assay.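 For each line, cells grew in 96-well plates with the test compound present at a single concentration for 48 hours.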 A number with no mark means an inactive call. Calls of active or inactive are those of the source. The calls were made as follows: active = growth percent below 10; inactive = the rest.

The molecules below were run on U251 CNS (assay: NCI-60 one-dose screen, 48 h (100 = growth as untreated, 0 = no growth, -100 = all killed)). Details: 10 µM unless noted.

Compound	growth
COc1ccc2c(CCCCC(c3ccccc3)c3ccccc3)c3[n+](cc2c1OC)CCc1cc2c(cc1-3)OCO2	-93.2% (active)
CCN1CCN(c2cc(C)nc(N(CCCNc3ccnc4cc(Cl)ccc34)Cc3ccc4c(c3)OCO4)n2)CC1	-45.4% (active)
O=C(Nc1ccc(C(=O)Nc2ccc(C3=NCCCN3)cc2)cc1)Nc1ccc(C2=NCCCN2)cc1	84.6%
CCOC(=O)C1=C(C)N=C2Sc3cc(OC(F)(F)F)ccc3N2[C@H]1c1ccccn1	23.1%
Nc1c2c(c(O)c3c1=C(CO)C=N3)=NCCS2	-91.5% (active)
C[C@@H](C[C@H](CCO)c1cc(C(F)(F)F)cc(C(F)(F)F)c1)c1ccc2ccccc2c1	91.5%
CN(N)c1nc2sc3c(c2c(=O)[nH]1)CCCC3	92.1%
Cc1cc(N(CCNc2ccnc3cc(Cl)ccc23)Cc2ccc3c(c2)OCO3)nc(N2CCN(C)CC2)n1	-22.1% (active)
C[N+](C)(CCOC(c1ccccc1)c1ccccc1)CC(=O)OCc1ccccc1	106%
CC1(/C=N/NC(N)=S)NC(=O)NC1=O (stereo not drawn)	94.5%
[2H]C1([2H])[C@H](C)O[C@H](C)C([2H])([2H])N1c1ccc(NC(=O)c2cccc(-c3ccc(OC(F)(F)F)cc3)c2C)cn1	65.3%
N#Cc1cc2[nH]c3ccc(OC(F)(F)F)cc3c2oc1=O	73.2%
COc1ccc2c(c1OC)C(=O)O[C@@H]2[C@H]1c2c(c(C#CC#Cc3ccc(F)c(F)c3)c3c(c2OC)OCO3)CCN1C	88.4%
CCC1(/C=N/NC(N)=S)NC(=O)NC1=O (stereo not drawn)	86.8%
CC(C)C1CCC(C)C(C2(C#N)C(N)=NC(N)=C2C#N)C1=O (stereo not drawn)	99.7%
NC(=O)c1n[nH]n2c1nc(=O)c1c3c(sc12)CCCC3	97%
CCOC(=O)C1=C(C)NC(=O)NC1c1cc(=O)oc2ccc(C)cc12 (stereo not drawn)	102%
C=CC(=O)N(C)[C@H]1C[C@H]2OC(C)(C1OC)n1c3ccccc3c3c4c(c5c6ccccc6n2c5c31)C(=O)NC4 (stereo partly drawn)	-35.8% (active)
Cc1cc2c(-c3nc4ccccn4c3Nc3cccc4ccccc34)c(O)c(O)cc2c(O)c1-c1c(C)cc2c(-c3nc4ccccn4c3Nc3cccc4ccccc34)c(O)c(O)cc2c1O	12.9%
N#CC1(C#N)C(c2cccs2)NC(c2cccs2)C1(C#N)C#N (stereo not drawn)	104%

Compound	growth
CC1CCC(n2cnc3c(Cl)ncnc32)O1 (stereo not drawn)	102%
Oc1ccc(/C=N/Nc2nnc(N/N=C/c3ccc(O)cc3O)c3ccccc23)c(O)c1	-25% (active)
CCc1ccc(/C=C/c2ccc(O)c3ncccc23)[n+](C)c1	25.9%
COc1ccc(OC)c(NC2=C(SCCc3ccccc3)C(=O)c3ccccc3C2=O)c1	77%
CCN1/C(=C/C=C/c2n(-c3ccccc3)c3ccc(-c4nc5ccccc5s4)cc3[n+]2CC)N(c2ccccc2)c2ccc(-c3nc4ccccc4s3)cc21	4.79% (active)
COC(=O)c1[nH]cnc1/N=N/N(C)CCO	104%
O=C1CC(c2ccc(Cl)cc2)c2ncn(-c3cccc(Cl)c3)c2N1 (stereo not drawn)	36.3%
COC(=O)CC[C@@H](C)[C@H]1CC[C@H]2C3CC[C@@H]4C[C@@H]5CC[C@]4(C)[C@@]3(O5)[C@H](Br)[C@@H](Br)[C@]12C (stereo partly drawn)	88.6%
CC(=O)OCCC/C(=C\c1ccc2ccccc2c1)[N+](=O)[O-]	-90.7% (active)
COc1cc(-c2cc(-c3ccc(Nc4ccnc5cc(Cl)ccc45)cc3)nc(N3CCOCC3)n2)cc(OC)c1OC	-57.1% (active)
CCOC(=O)Sc1ncnc2nc[nH]c12	91.7%
COc1cc2c3c(c1)nc(C)n3CCC2	91.9%
CCCCCCCC(=O)SCC/C=C/[C@@H]1CC(=O)NCc2cccc(n2)C2=N[C@@](C)(CS2)C(=O)N[C@@H](C(C)C)C(=O)N1	13.7%
COc1ccc2c(CCc3ccc(Cl)cc3)c3[n+](cc2c1OC)CCc1cc2c(cc1-3)OCO2	22.4%
CC(=O)C(C(C)=O)C(c1ccccc1)C(C(C)=O)C(C)=O	93.5%
Cc1ccc(NC(=O)NC(=O)CSc2nc3ccccc3nc2C)cc1	84.2%
Cc1cc(N(CCNc2ccnc3cc(Cl)ccc23)Cc2ccc3c(c2)OCO3)nc(N2CCCC2)n1	-17.6% (active)
O=C(Nc1ccc(C2=NCCCN2)cc1)c1ccc(C(=O)Nc2ccc(C3=NCCCN3)cc2)nc1	105%
COC(=O)C1=C(C(=O)OC)C23C=C(C)C1C2=C(C)C1(CC1)[C@@](C)(O)C3=O (stereo partly drawn)	2.06% (active)

What follows are molecules tested on PC-3 prostate in the same assay as above. Details: 10 µM unless noted.

Compound	growth
COc1ccc2c(CCCCC(c3ccccc3)c3ccccc3)c3[n+](cc2c1OC)CCc1cc2c(cc1-3)OCO2	-75% (active)
CCN1CCN(c2cc(C)nc(N(CCCNc3ccnc4cc(Cl)ccc34)Cc3ccc4c(c3)OCO4)n2)CC1	15.8%
O=C(Nc1ccc(C(=O)Nc2ccc(C3=NCCCN3)cc2)cc1)Nc1ccc(C2=NCCCN2)cc1	90%
CCOC(=O)C1=C(C)N=C2Sc3cc(OC(F)(F)F)ccc3N2[C@H]1c1ccccn1	50.9%
Nc1c2c(c(O)c3c1=C(CO)C=N3)=NCCS2	-51.8% (active)
C[C@@H](C[C@H](CCO)c1cc(C(F)(F)F)cc(C(F)(F)F)c1)c1ccc2ccccc2c1	83%
CN(N)c1nc2sc3c(c2c(=O)[nH]1)CCCC3	94.9%
Cc1cc(N(CCNc2ccnc3cc(Cl)ccc23)Cc2ccc3c(c2)OCO3)nc(N2CCN(C)CC2)n1	48.2%
C[N+](C)(CCOC(c1ccccc1)c1ccccc1)CC(=O)OCc1ccccc1	98.3%
CC1(/C=N/NC(N)=S)NC(=O)NC1=O (stereo not drawn)	93%
[2H]C1([2H])[C@H](C)O[C@H](C)C([2H])([2H])N1c1ccc(NC(=O)c2cccc(-c3ccc(OC(F)(F)F)cc3)c2C)cn1	62.1%
N#Cc1cc2[nH]c3ccc(OC(F)(F)F)cc3c2oc1=O	60.3%
COc1ccc2c(c1OC)C(=O)O[C@@H]2[C@H]1c2c(c(C#CC#Cc3ccc(F)c(F)c3)c3c(c2OC)OCO3)CCN1C	50.8%
CCC1(/C=N/NC(N)=S)NC(=O)NC1=O (stereo not drawn)	85.1%
CC(C)C1CCC(C)C(C2(C#N)C(N)=NC(N)=C2C#N)C1=O (stereo not drawn)	86%
NC(=O)c1n[nH]n2c1nc(=O)c1c3c(sc12)CCCC3	85.3%
CCOC(=O)C1=C(C)NC(=O)NC1c1cc(=O)oc2ccc(C)cc12 (stereo not drawn)	97.2%
C=CC(=O)N(C)[C@H]1C[C@H]2OC(C)(C1OC)n1c3ccccc3c3c4c(c5c6ccccc6n2c5c31)C(=O)NC4 (stereo partly drawn)	17.5%
Cc1cc2c(-c3nc4ccccn4c3Nc3cccc4ccccc34)c(O)c(O)cc2c(O)c1-c1c(C)cc2c(-c3nc4ccccn4c3Nc3cccc4ccccc34)c(O)c(O)cc2c1O	16%
N#CC1(C#N)C(c2cccs2)NC(c2cccs2)C1(C#N)C#N (stereo not drawn)	94.6%

Compound	growth
CC1CCC(n2cnc3c(Cl)ncnc32)O1 (stereo not drawn)	89.6%
Oc1ccc(/C=N/Nc2nnc(N/N=C/c3ccc(O)cc3O)c3ccccc23)c(O)c1	-50.8% (active)
CCc1ccc(/C=C/c2ccc(O)c3ncccc23)[n+](C)c1	61.3%
COc1ccc(OC)c(NC2=C(SCCc3ccccc3)C(=O)c3ccccc3C2=O)c1	64.7%
CCN1/C(=C/C=C/c2n(-c3ccccc3)c3ccc(-c4nc5ccccc5s4)cc3[n+]2CC)N(c2ccccc2)c2ccc(-c3nc4ccccc4s3)cc21	16.2%
COC(=O)c1[nH]cnc1/N=N/N(C)CCO	109%
O=C1CC(c2ccc(Cl)cc2)c2ncn(-c3cccc(Cl)c3)c2N1 (stereo not drawn)	67.7%
COC(=O)CC[C@@H](C)[C@H]1CC[C@H]2C3CC[C@@H]4C[C@@H]5CC[C@]4(C)[C@@]3(O5)[C@H](Br)[C@@H](Br)[C@]12C (stereo partly drawn)	77.9%
CC(=O)OCCC/C(=C\c1ccc2ccccc2c1)[N+](=O)[O-]	-96.8% (active)
COc1cc(-c2cc(-c3ccc(Nc4ccnc5cc(Cl)ccc45)cc3)nc(N3CCOCC3)n2)cc(OC)c1OC	-5.02% (active)
CCOC(=O)Sc1ncnc2nc[nH]c12	88%
COc1cc2c3c(c1)nc(C)n3CCC2	90.1%
CCCCCCCC(=O)SCC/C=C/[C@@H]1CC(=O)NCc2cccc(n2)C2=N[C@@](C)(CS2)C(=O)N[C@@H](C(C)C)C(=O)N1	26.9%
COc1ccc2c(CCc3ccc(Cl)cc3)c3[n+](cc2c1OC)CCc1cc2c(cc1-3)OCO2	36.4%
CC(=O)C(C(C)=O)C(c1ccccc1)C(C(C)=O)C(C)=O	89.8%
Cc1ccc(NC(=O)NC(=O)CSc2nc3ccccc3nc2C)cc1	67%
Cc1cc(N(CCNc2ccnc3cc(Cl)ccc23)Cc2ccc3c(c2)OCO3)nc(N2CCCC2)n1	36.1%
O=C(Nc1ccc(C2=NCCCN2)cc1)c1ccc(C(=O)Nc2ccc(C3=NCCCN3)cc2)nc1	106%
COC(=O)C1=C(C(=O)OC)C23C=C(C)C1C2=C(C)C1(CC1)[C@@](C)(O)C3=O (stereo partly drawn)	11.5%
